From PubChem
SMN2 splice up = enhancers of SMN2 splice variant expression; HEK293 SMN2-luciferase splicing reporter, luminescence, 30-36 h; Potency, µM (highest dose often 46.1 µM), without a hit: top-dose activity change, positive = activation, most hits filed as activators; 210,000 tested, 2.8% active; note: % of control where 0% means no effect; nearly all actives have a fitted effect of over 55% in size
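HEK293 cells carry an SMN2 minigene-luciferase reporter in which exon 7 inclusion puts luciferase in frame. Cells were seeded at 2000 cells/well, attached for 10-12 hours, then exposed to compounds for 30-36 hours at 37C before ONE-Glo luminescence.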
NPC1 promoter act = activates the NPC1 promoter; Potency, µM (top dose mostly 9.22 µM), inactives show at the highest dose activation, most hits filed as activators; AID 485313; 320,000 tested, 2.4% active; Huh7 NPC1 promoter luciferase reporter, 24 h; note: % of control where 0% means no effect; nearly all actives have a fitted effect of over 60% in size
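NPC1 promoter–luciferase Huh7 cells; 24 h compound; luminescence.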
FLuc counter = firefly luciferase modulation, counter-screen for miR-21 project. P08659. purified FLuc, Km substrates, luminescence inhibition. Potency, µM (top dose mostly 57.5 µM), for inactives: at the highest dose activity change, negative = inhibition, most hits filed as inhibitors. 360,000 tested, 6.9% active;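 note: plate controls were vehicle for no effect and reference inhibitor for full effect; nearly all actives have a fitted effect of over 55% in size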
Target sequence (P08659 whole entry, looked up): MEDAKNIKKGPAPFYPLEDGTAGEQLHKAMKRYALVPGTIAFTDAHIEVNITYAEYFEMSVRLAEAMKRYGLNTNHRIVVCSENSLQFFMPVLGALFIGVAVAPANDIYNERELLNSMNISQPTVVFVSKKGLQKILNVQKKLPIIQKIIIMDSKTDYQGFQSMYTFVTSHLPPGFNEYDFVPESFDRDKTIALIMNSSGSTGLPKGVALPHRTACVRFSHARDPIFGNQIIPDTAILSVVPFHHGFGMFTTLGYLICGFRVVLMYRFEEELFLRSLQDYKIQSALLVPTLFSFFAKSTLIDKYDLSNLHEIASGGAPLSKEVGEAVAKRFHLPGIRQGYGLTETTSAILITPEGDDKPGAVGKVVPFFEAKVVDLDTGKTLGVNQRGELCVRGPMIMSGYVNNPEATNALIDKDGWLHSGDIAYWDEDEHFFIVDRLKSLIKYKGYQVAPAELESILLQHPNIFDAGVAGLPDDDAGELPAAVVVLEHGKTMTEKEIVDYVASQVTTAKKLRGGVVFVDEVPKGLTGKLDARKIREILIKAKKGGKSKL
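Biochemical qHTS of compounds, final roughly 60 µM downward over six points, against 10 nM purified firefly luciferase using Km concentrations of substrates (10 uM D-luciferin, 10 uM ATP) in Tris acetate pH 7.5 buffer; luminescence output.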
ELG1 genotoxic = induces genotoxicity in HEK293T cells with luciferase-tagged ELG1; HEK293T ELG1-luciferase reporter, luminescence, 16 h; 330,000 tested, 1.3% active; Potency, µM (series often up to 46 µM), without a hit: at the highest dose activity change, positive = activation, actives largely listed as activators; note: % of control where 0% means no effect; nearly all actives have a fitted effect of over 60% in size
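Reporter readout depends on ELG1 protein level, which increases with genetic stress. After 16 hr compound exposure at 37 °C, luciferase activity was quantified using ONE-Glo.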
ELG1 repair inh = ELG1-dependent DNA repair inhibition | Potency, µM (series often up to 46.1 µM), for inactives: at the top dose activity change, negative = inhibition, most hits filed as inhibitors | 330,000 tested, 2.3% active | HEK293T ELG1-luciferase reporter, luminescence, 16 h; DNA damage induced by 5-fluorouridine; note: % is set by controls: 0 for no effect and ±100 for the full control effect; nearly all actives have a fitted effect of over 55% in size
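Overnight (16 hr) co-exposure of 2,000 cells/well to 5-fluorouridine and compound at 37 °C preceded detection. Luciferase was quantified via ONE-Glo luminescence; loss of signal denotes inhibition.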
Rab9 prom act = activators of Rab9 promoter | Potency, µM (highest dose often 9.22 µM), for the others: at the highest dose activation, negative = inhibition, actives largely listed as activators | 320,000 tested, 2.8% active | Huh7 Rab9 promoter-luciferase reporter, luminescence, 24 h | AID 485297; note: % of control where 0% means no effect; nearly all actives have a fitted effect of over 60% in size
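Rab9 promoter-driven luciferase in stably transfected Huh7 cells; 1500 cells/well rested 2 h, exposed to compound in DMSO for 24 h at 37 °C, 5% CO2. Luminescence read 10 min after adding luciferase reagent at ambient temperature.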
* marks the source's active call; other numbers are inactive results; ? = inconclusive; nt = not tested or not shown; [ ] = dose if it differs, or a comment. The list is not random: actives were taken first. Their share in the collection is about 9.2%. Calls come from the whole dose curve; as a rule, active = well fitted curve in the direction sought with a large enough effect; inconclusive = small, poorly fitted or top-dose-only effect, or another doubt; inactive = no such curve, though single readings can be large; an effect the other way counts as inactive or inconclusive. Potency is the fitted concentration of half-maximal effect.

SMILES | SMN2 splice up | NPC1 promoter act | FLuc counter | ELG1 genotoxic | ELG1 repair inh | Rab9 prom act
O=C(O)c1ccc(N/N=C/C2=Cc3ccccc3OC2)cc1 | nt | 0.63µM* | 0.95µM* | ? | ? | 1µM*
N#CC1=C2SCN(C3CCCCC3)CN2C(=O)CC1c1c(F)cccc1Cl (stereo not given) | 0% | nt | ? | nt | nt | nt
Cc1cccc(NC(=O)C2CCCN2S(=O)(=O)c2ccc3nc(-c4ccccc4)[nH]c3c2)c1 (stereo not given) | nt | nt | -14% | nt | nt | nt
O=C(OCC1COc2ccccc2O1)c1c(F)cccc1F (stereo not given) | nt | -1% | 15µM* | ? | ? | 10%
CCOc1ccc(/C=C2\SC(=S)N(CCCC(=O)NCCCN3CCOCC3)C2=O)cc1 | nt | -34% | 9.5µM* | -16% | 8% | -37%
O=C(NNC(=O)c1ccccc1O)c1ccco1 | ? | ? | 19µM* | ? | ? | ?
COCCN1CCN(c2cc(-c3ccccc3)nc3cc(-c4cccc(F)c4)nn23)CC1 | -104% | -6% | 1% | -13% | 15µM* | -3%
CCOC(=O)c1[nH]c(C)c(C(=O)NCCC2=CCCCC2)c1C | 6% | 27% | -5% | ? | ? | ?
COc1ccc(-c2cc3nc(C)cc(NCCO)n3n2)cc1 | -17% | -1% | 11µM* | 9% | ? | ?
COc1cc(OC)cc(C(=O)Nn2c(C)nc3ccccc3c2=O)c1 | 13% | 0% | 6% | -2% | -16% | -5%
COc1cccc(C(=O)Nc2cccc(C(=O)NC3=NN(c4c(Cl)cc(Cl)cc4Cl)C(=O)C3)c2)c1 | 9% | -2% | 9.5µM* | 9% | -1% | 17%
CC[n+]1c(/C=C/C=C/N(C(C)=O)c2ccccc2)sc2ccccc21 | -22% | -3% | 0% | -7% | -13% | -4%
COc1cc2ccccc2cc1C(=O)Nc1ccc2oc(-c3ccc(F)cc3)nc2c1 | 1% | nt | 0% | nt | nt | nt
Cc1ccccc1NC(=O)C(=O)NCC(c1ccc2c(c1)OCO2)N1CCN(c2ccccc2)CC1 (stereo not given) | nt | nt | -6% | nt | nt | nt
Nc1c(-c2ccccc2)c(CSc2nc3ccccc3[nH]2)nn1-c1cccc(C(=O)O)c1 | 10% | -2% | ? | -3% | -14% | 2%
Cc1cccc(NC(=S)NCc2ccccn2)c1 | 19% | -2% | 3% | 1% | 9% | -7%
CCOC(=O)c1cn2nc(N3CCCC3)ccc2n1 | nt | 0.5µM* | 2.1µM* | ? | ? | 0.32µM*
COc1cc(OC)c(N(C)C(=O)Cn2ncc3c([nH]c4ccccc43)c2=O)cc1Cl | nt | nt | 1% | nt | nt | nt
O=[N+]([O-])c1ccc(NS(=O)(=O)c2cccc3cccnc23)cc1 | nt | -2% | -1% | 1% | -4% | 7%
Cc1ccc(/C=C/C(=O)NC(=S)Nc2ccc(S(=O)(=O)Nc3cc(C)on3)cc2)cc1 | nt | 1% | 9.5µM* | -4% | 2% | -1%
O=C(COC(=O)c1cccnc1)c1ccc(Cl)cc1 | -20% | -5% | 11µM* | -5% | 10% | -2%
O=C(NC(=S)Nc1ccc(N2CCCCC2)cc1)c1cccs1 | -1% | 1.3µM* | 5.4µM* | 2.9µM* | ? | 2.2µM*
COc1nc(Nc2ccc(C(C)C)cc2)nc(OC)n1 | ? | 25% | ? | 16% | ? | 20%
Cc1ccc(-c2nn3c(C)nnc3c3ccccc23)cc1S(=O)(=O)NCc1ccco1 | 13µM* | 0% | 17% | ? | ? | 14%
CCC(=O)c1c(CC)c2n3c1CC[C@H]3CCC2 | nt | 0% | 3% | 1% | -12% | 1%
CCN(C[C@H]1N[C@@](C)(C(=O)OC)[C@H]2C(=O)N(Cc3ccccc3)C(=O)[C@@H]12)C(=O)Nc1ccc(OC)cc1 | nt | nt | nt | 4% | 17% | nt
Cc1ccc(NC(=O)/C=C/c2ccc(C)o2)c(C)c1 | 8% | nt | ? | nt | nt | nt
O=C1CC2(CCN(C(=O)C3CC(=O)N(c4ccccc4)C3)CC2)Oc2ccccc21 (stereo not given) | nt | 1% | 5% | -2% | -6% | -1%
